The text below walks through data of PubChem BioAssay (Tox21).

A number with no mark means an inactive call. Results filed as inconclusive are left out. Calls of active or inactive are those of the source. Unless noted, calls come from the whole dose curve; as a rule, active = well fitted curve in the direction sought with a large enough effect in the repeat runs; inconclusive = weak or mixed curves; inactive = no such curve, though single readings can be large; an effect the other way counts as inactive or inconclusive.

The target of assay [1] is Progesterone receptor (Homo sapiens) (UniProt P06401). Put plainly: qHTS assay to identify small molecule agonists of the progesterone receptor (PR) signaling pathway (AID 1346784; calls by dose curve; note: % is set by controls: 0 for no effect and ±100 for the full control effect; nearly all actives have a fitted effect of over 30% in size). The essentials: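 HEK 293T PR-UAS-bla reporter cells, 2% charcoal-stripped FBS; 6 hr settle at 37C/5% CO2, compound (DMSO) 16 hr, LiveBLAzer B/G FRET substrate 2 hr RT, fluorescence intensity read.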
On the technique in general: In qHTS, concentration-response curves come from the screen itself.

Assay [2] has the same target. The assay is described as follows: qHTS assay to identify small molecule antagonists of the progesterone receptor (PR) signaling pathway (AID 1346795; active = well fitted inhibition curve with a large enough effect in the signal ratio in the repeat runs, not every such curve was filed as active; the % refers to the signal ratio; note: potency is the fitted concentration of half-maximal effect). Put shortly:
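Beta-lactamase reporter, HEK293T PR-UAS-bla line; 2% charcoal-stripped FBS; 6 hr pre-incubation, 37C/5% CO2. Compound + R5020 1 nM final, 16 hr. LiveBLAzer B/G FRET substrate, 2 hr RT; fluorescence intensity read.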

Assay [3] is described as follows: qHTS assay to identify small molecule antagonists of the progesterone receptor (PR) signaling pathway - cell viability counter screen (AID 1346798). Note: series mostly up to about 92 µM; % is set by controls: 0 for no effect and ±100 for the full control effect; nearly all actives have a fitted effect of over 50% in size. Put shortly: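 Luminescence readout (CellTiter-Glo, 30 min, RT) of viability in PR-UAS-bla HEK293T cells exposed to compound and R5020 agonist for 16 hr at 37C, 5% CO2; run in the same wells as the beta-lactamase reporter read.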

The nature of assay [4]: qHTS assay to identify small molecule antagonists of the TGF-beta/Smad signaling pathway - cell viability counter screen (AID 1346824). Note: % is set by controls: 0 for no effect and ±100 for the full control effect; nearly all actives have a fitted effect of over 50% in size. Put shortly: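 SBE-bla HEK 293T cells were plated overnight at 37 C, then given compounds in DMSO plus TGF-beta1 (added as 0.25 ng/mL solution) for 5 hr. After the bla read, CellTiter-Glo was added to the same wells and luminescence read after 30 min at room temperature.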

Assay [5] is described as follows: qHTS assay to identify small molecule agonists of the TGF-beta/Smad signaling pathway (AID 1346859; active = well fitted activation curve with a large enough effect in the signal ratio in the repeat runs, not every such curve was filed as active; the % refers to the signal ratio; note: series mostly up to about 77 µM; % is set by controls: 0 for no effect and ±100 for the full control effect). The essentials:
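Read-out: fluorescence at 460 and 530 nm (405 nm excitation) after a 2 hr room-temperature incubation with beta-lactamase FRET substrate. SBE-bla HEK 293T cells had been treated with test compounds for 5 hr at 37 C.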

In assay [6] the target is Thyrotropin-releasing hormone receptor (Homo sapiens) (UniProt P34981). Put plainly: qHTS assay to identify small molecule antagonists of the thyrotropin-releasing hormone receptor (TRHR) signaling pathway (AID 1346877; active = well fitted inhibition curve with a large enough effect in the repeat runs, not every such curve was filed as active; note: series mostly up to about 51 µM; % is set by controls: 0 for no effect and ±100 for the full control effect). Put shortly: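 Overnight-plated (18 h, 37 °C) HEK293 cells expressing TRHR were dye-loaded 2 h, treated with compound, then stimulated with TRH at 1 nM final. Fluorescence intensity was captured every second for 3 min.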

Assay [7] has the same target. Put plainly: qHTS assay to identify small molecule agonists of the thyrotropin-releasing hormone receptor (TRHR) signaling pathway (AID 1346891; calls by dose curve;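 note: HEK293 cells expressing TRHR with calcium dye readout; series mostly up to about 58 µM; % is set by controls: 0 for no effect and ±100 for the full control effect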). Put shortly:
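HEK293/TRHR cells, 1500 per well, 18 h 37 °C; Ca dye 2 h 37 °C; pin-tool compound addition (agonist mode); kinetic fluorescence 3 min, 1 s reads; 15 concentrations, triplicate.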

A short description of assay [8]: Human pregnane X receptor (PXR) small molecule agonists, qHTS cell viability counter screen (AID 1346977). Note: % is set by controls: 0 for no effect and ±100 for the full control effect; nearly all actives have a fitted effect of over 50% in size. The essentials: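 Fluorescence read-out (CellTiter-Fluor) of viability in PXR-Luc HepG2 cells, multiplexed with the luciferase agonist read. Compounds in DMSO added after 5hr plating; 24hr total exposure at 37C, 5% CO2.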
A short description of assay [9]: Caspase-3/7 induction in HepG2 cells by small molecules, qHTS assay (AID 1346978). Note: % is set by controls: 0 for no effect and ±100 for the full control effect; nearly all actives have a fitted effect of over 15% in size. Put shortly:
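Wild-type HepG2 cells (2,000/well) were settled 5 h at 37 C, 5% CO2, then exposed to compounds in DMSO for 17 h. Caspase-3/7 activity was read by luminescence 30 min after adding Caspase-Glo 3/7 reagent at room temperature.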

A short description of assay [10]: Caspase-3/7 induction in CHO-K1 cells by small molecules, qHTS cell viability counter screen (AID 1346979). Note: % is set by controls: 0 for no effect and ±100 for the full control effect; nearly all actives have a fitted effect of over 35% in size. The essentials:
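CHO-K1 wt, 1,500 cells/well; 5hr pre-incubation 37C/5% CO2; compound pin transfer (DMSO); 16hr exposure; CellTiter-Fluor added, 1hr, fluorescence read.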

Assay [11] in a line: Caspase-3/7 induction in CHO-K1 cells by small molecules, qHTS assay (AID 1346980). Note: % is set by controls: 0 for no effect and ±100 for the full control effect; nearly all actives have a fitted effect of over 15% in size. The essentials: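 Wild-type cells were seeded at 1,500 per well and settled 5 hr at 37 C, 5% CO2, then exposed to DMSO-dissolved compounds for 17 hr. Caspase-Glo 3/7 reagent was added, and luminescence was read after 30min at room temperature.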
Assay [12] is described as follows: Caspase-3/7 induction in HepG2 cells by small molecules, qHTS cell viability counter screen (AID 1346981). Note: series mostly up to about 92 µM; % is set by controls: 0 for no effect and ±100 for the full control effect; nearly all actives have a fitted effect of over 30% in size. Put shortly:
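Treatment of HepG2 cells with DMSO-delivered compounds ran 16 hr at 37 C following a 5-hr pre-incubation of 2,000 cells/well. CellTiter-Fluor fluorescence, read after 1 hr, served as the viability measure in a qHTS format.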

Assay [13] addresses Nuclear receptor subfamily 1 group I member 2 (Homo sapiens) (UniProt O75469). Put plainly: Human pregnane X receptor (PXR) small molecule agonists, qHTS assay (AID 1346982). For activation: % is set by controls: 0 for no effect and ±100 for the full control effect. Note: nearly all actives have a fitted effect of over 35% in size. Note: potency is the fitted concentration of half-maximal effect. Put shortly:
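Stable HepG2 line reporting PXR-mediated CYP3A4 expression via luciferase. Treatment: 24 hr with compounds in DMSO at 37 C. Detection: ONE-Glo luminescence.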

Assay [14] has as its target Acetylcholinesterase (Homo sapiens) (UniProt P22303). The assay is described as follows: Acetylcholinesterase (AChE) small molecule antagonists: colormetric cell-based qHTS assay (AID 1347395; calls by dose curve; note: % is set by controls: 0 for no effect and ±100 for the full control effect; nearly all actives have a fitted effect of over 30% in size). Put shortly:
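SH-SY5Y cells; cpd 30 min 37 C; + DTNB/acetylthiocholine, 90 min 37 C; colorimetric thiocholine read; qHTS.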

Assay [15] shares this target. The assay is described as follows: Acetylcholinesterase (AChE) small molecule antagonists: enzyme-based qHTS assay (AID 1347397; calls by dose curve; note: % is set by controls: 0 for no effect and ±100 for the full control effect; nearly all actives have a fitted effect of over 55% in size). The following applies: Potency: AChE enzyme activity inhibition. The essentials: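 Tox21 library chemicals are tested in qHTS format against recombinant human AChE. The enzyme, dispensed at 50 mU/mL, sits with compound for 30 min at room temperature. A DTNB–acetylthiocholine cocktail follows, and colour is read after 10 min.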

Assay [16] is described as follows: qHTS assay to identify small molecule agonists of the progesterone receptor (PR) signaling pathway - cell viability counter screen (AID 1346799; calls by dose curve; note: % is set by controls: 0 for no effect and ±100 for the full control effect; nearly all actives have a fitted effect of over 45% in size). Put shortly: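 HEK293T PR-UAS-bla, 3,000 cells/well, 2% charcoal-stripped FBS; 6 h settle, compound 16 h at 37C/5% CO2; LiveBLAzer 2 h RT, then CellTiter-Glo 30 min RT, luminescence read.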
Assay [17] can be described thus: qHTS assay to identify small molecule agonists of the TGF-beta/Smad signaling pathway - cell viability counter screen (AID 1346829). Note: top concentration of the series differs between compounds; % is set by controls: 0 for no effect and ±100 for the full control effect; nearly all actives have a fitted effect of over 45% in size. Put shortly:
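Here the cytotoxicity of library compounds is measured in SBE-bla HEK 293T cells treated for 5 hr, using CellTiter-Glo added to wells already read for the beta-lactamase reporter.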

Assay [18] concerns the target Nuclear receptor subfamily 1 group I member 2 (Rattus norvegicus) (UniProt Q9R1A7). The assay is described as follows: Rat pregnane X receptor (rPXR) activation by small molecules, qHTS assay (AID 1346983). Note: % is set by controls: 0 for no effect and ±100 for the full control effect; nearly all actives have a fitted effect of over 20% in size. The following applies: rPXR luciferase reporter cells, One-Glo luminescence, 24 h; max activation: stronger effect = higher value. The essentials: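 Cell-based rPXR luciferase reporter assay, 2,000 cells per well, rested 5hr at 37 C before compound addition in DMSO, then 24 hr at 37 C. One-Glo reagent was added and luminescence read after 30 min at room temperature.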

The target in assay [19] is Nuclear receptor subfamily 1 group I member 2 (Homo sapiens) (UniProt O75469). Put plainly: Human pregnane X receptor (PXR) activation by small molecules, qHTS assay (AID 1346985). Note: potency is the fitted concentration of half-maximal effect; nearly all actives have a fitted effect of over 40% in size. Put shortly:
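DPX-2 cells (HepG2 co-transfected with a PXR response element and a CYP3A4-promoter luciferase construct) were seeded at 2,000 per well, rested 5 hr at 37C, then exposed to DMSO-dissolved compounds for 24 hr. Activation was read as luciferase luminescence.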

Acetylcholinesterase (Homo sapiens), sequence (P22303 whole entry, looked up): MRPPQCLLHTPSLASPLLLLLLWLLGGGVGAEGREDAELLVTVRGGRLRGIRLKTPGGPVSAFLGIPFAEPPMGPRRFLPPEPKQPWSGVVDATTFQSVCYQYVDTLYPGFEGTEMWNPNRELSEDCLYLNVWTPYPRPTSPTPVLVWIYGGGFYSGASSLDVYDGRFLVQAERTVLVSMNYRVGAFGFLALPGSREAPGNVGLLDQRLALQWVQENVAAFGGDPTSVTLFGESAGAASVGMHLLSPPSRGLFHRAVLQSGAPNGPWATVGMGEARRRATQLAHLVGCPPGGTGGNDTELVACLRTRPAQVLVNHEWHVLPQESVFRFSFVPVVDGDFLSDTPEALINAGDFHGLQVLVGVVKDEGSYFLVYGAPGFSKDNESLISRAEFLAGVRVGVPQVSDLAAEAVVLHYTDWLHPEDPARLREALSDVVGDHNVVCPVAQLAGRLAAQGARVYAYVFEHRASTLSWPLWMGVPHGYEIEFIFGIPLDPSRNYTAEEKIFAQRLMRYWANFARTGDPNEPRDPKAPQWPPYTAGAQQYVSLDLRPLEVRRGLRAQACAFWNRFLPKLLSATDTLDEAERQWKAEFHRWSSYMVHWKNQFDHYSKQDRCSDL
Progesterone receptor (Homo sapiens), sequence (P06401 whole entry, looked up): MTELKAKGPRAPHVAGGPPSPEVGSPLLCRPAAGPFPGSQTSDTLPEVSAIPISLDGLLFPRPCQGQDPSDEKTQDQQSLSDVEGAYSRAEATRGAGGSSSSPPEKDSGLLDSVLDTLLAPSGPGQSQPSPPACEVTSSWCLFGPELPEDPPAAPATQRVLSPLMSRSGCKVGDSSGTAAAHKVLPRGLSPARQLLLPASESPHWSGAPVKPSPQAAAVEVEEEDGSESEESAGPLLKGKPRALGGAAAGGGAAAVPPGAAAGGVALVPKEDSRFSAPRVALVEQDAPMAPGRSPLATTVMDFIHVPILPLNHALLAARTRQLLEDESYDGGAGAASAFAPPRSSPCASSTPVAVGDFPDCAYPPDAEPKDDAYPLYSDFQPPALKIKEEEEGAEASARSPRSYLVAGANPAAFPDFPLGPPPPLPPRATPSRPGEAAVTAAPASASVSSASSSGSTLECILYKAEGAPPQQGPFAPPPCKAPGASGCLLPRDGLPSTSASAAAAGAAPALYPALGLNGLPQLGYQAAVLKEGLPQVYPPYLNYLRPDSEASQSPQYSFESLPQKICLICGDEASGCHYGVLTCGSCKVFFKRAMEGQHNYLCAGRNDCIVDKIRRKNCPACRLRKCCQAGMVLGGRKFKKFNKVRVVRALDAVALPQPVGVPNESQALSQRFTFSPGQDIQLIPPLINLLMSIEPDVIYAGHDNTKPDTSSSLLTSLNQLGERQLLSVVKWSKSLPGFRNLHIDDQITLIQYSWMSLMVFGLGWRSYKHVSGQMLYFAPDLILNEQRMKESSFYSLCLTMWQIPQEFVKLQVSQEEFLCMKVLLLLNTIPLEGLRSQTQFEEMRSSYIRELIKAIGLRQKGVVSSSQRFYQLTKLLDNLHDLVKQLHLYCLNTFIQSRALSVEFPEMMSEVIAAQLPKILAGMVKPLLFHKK
Thyrotropin-releasing hormone receptor (Homo sapiens), sequence (P34981 whole entry, looked up): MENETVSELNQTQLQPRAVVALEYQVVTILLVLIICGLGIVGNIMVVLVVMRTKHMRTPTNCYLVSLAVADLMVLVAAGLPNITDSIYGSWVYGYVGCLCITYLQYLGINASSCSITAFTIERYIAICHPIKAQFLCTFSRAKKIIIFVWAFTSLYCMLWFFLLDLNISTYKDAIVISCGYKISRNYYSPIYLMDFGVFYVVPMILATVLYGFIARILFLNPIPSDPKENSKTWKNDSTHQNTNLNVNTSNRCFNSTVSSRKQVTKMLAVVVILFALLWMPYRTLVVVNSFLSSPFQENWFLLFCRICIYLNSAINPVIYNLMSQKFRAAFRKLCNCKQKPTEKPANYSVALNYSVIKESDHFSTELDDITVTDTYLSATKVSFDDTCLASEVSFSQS
Nuclear receptor subfamily 1 group I member 2 (Homo sapiens), sequence (O75469 whole entry, looked up): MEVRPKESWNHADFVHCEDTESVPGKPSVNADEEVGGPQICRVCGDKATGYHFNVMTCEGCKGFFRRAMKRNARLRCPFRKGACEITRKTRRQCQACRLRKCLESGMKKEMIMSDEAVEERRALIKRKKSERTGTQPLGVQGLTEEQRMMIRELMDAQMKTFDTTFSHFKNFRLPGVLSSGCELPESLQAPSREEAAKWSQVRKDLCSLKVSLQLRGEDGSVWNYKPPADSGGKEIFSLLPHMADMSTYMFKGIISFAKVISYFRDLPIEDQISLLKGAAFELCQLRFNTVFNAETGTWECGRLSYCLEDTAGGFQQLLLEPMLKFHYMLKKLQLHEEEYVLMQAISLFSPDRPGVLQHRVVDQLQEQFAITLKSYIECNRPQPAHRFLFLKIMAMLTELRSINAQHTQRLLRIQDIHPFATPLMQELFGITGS
Nuclear receptor subfamily 1 group I member 2 (Rattus norvegicus), sequence (Q9R1A7 whole entry, looked up): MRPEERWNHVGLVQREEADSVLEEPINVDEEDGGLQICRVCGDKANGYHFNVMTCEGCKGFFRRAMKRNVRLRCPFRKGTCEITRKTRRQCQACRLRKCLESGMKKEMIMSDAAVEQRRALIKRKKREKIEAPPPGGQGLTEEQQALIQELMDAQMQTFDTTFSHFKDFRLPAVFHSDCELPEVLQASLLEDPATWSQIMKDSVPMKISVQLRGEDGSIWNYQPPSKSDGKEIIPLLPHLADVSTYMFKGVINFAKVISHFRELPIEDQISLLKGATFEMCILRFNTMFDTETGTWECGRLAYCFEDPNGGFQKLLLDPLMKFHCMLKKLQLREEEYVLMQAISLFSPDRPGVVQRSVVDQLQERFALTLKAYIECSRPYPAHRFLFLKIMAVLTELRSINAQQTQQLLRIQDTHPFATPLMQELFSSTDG

As for `ClC(Br)Br`, the Potency entry in assay [1], in [2], in [3], in assay [4], in assay [8] and in assay [9] was “inactive” throughout. Also, the Potency entry in [10], in assay [11], in [12], in [13], in [14] and in assay [15] was “inactive” in each case. Also, the call in assay [5], in assay [6] and in assay [7] was inactive.

Consider `Cc1ncc(CNC(=O)N(CCCl)N=O)c(N)n1`, for which the Potency result in assay [1], in assay [2], in [16], in assay [4], in assay [8] and in assay [9] was “inactive” in each case. Further, the Potency result in assay [10], in assay [11], in [12], in assay [13], in assay [14] and in assay [15] was “inactive” in each case. Besides, the compound was classed as inactive in assay [17], in [5], in [6] and in assay [7].

For `CC1(C)CON(Cc2ccccc2Cl)C1=O`, the Potency result in assay [1], in assay [3], in [16], in [4], in assay [8] and in [9] was “inactive” throughout. The Potency entry in [10], in assay [11], in assay [12] and in assay [15] was “inactive” in each case. The call in assay [17], in assay [5], in [6] and in [7] was inactive. Besides, the Potency in assay [13] was 68.6 µM (active).

On to `NC(=S)C(N)=S`, for which the Potency entry in assay [1], in [2], in assay [4], in assay [8], in assay [9] and in assay [10] was “inactive” in each case. In addition, the Potency result in [11], in [12], in [13] and in assay [15] was “inactive” throughout. The compound was called inactive in assay [17] and in assay [5].

Turning to `CS(=O)(=O)c1cc(C(F)(F)F)ccc1C(=O)c1cnoc1C1CC1`, the Potency entry in assay [1], in assay [2], in assay [4], in assay [8], in assay [9] and in [10] was “inactive” in each case. In addition, the Potency entry in assay [11], in assay [12], in assay [13], in assay [14] and in [15] was “inactive” in each case. Moreover, in assay [5], the compound was called inactive.

For `CC1(C(=O)Nc2ccc(O)c(Cl)c2Cl)CCCCC1`, the Potency entry in assay [1], in assay [4], in assay [8], in assay [9], in assay [11] and in assay [12] was “inactive” each time. Moreover, the Potency entry in [15] was “inactive”. Besides, the Potency in [2] is 27.3 µM (active); in [13], 19.3 µM (active). Also, the compound was classed as inactive in assay [17], in assay [5], in assay [6] and in assay [7].

On to `CN1C(=S)CN=C(c2ccccc2)c2cc(Cl)ccc21`, for which the Potency entry in assay [1], in assay [8], in assay [9], in assay [10], in [11] and in assay [12] was “inactive” throughout. In addition, in assay [15], the Potency entry is “inactive”. Also, the results for the Potency in assay [2], in assay [13] and in assay [19] were 21.1 µM (active), 26.6 µM (active) and 14.1 µM (active), respectively. Moreover, the result in assay [5], in assay [6] and in assay [7] was inactive. Besides, the max activation in assay [18] is -0.756%.

Consider `COC(=O)c1c(C(F)F)nc(C(F)(F)F)c(C2=NCCS2)c1CC(C)C`, for which the Potency entry in assay [1], in assay [3], in assay [16], in assay [8], in assay [9] and in assay [10] was “inactive” in each case. Further, the Potency result in assay [11], in assay [12] and in assay [15] was “inactive” throughout. In addition, the call in assay [17], in [5], in assay [6] and in assay [7] was inactive. Further, the Potency in [13] was 0.77 µM (active).

Regarding `CCC/C(=N\OCC)C1=C(O)CC(CC(C)SCC)CC1=O` (configuration not stated), the Potency result in [1], in assay [3], in assay [16], in [4], in assay [8] and in assay [9] was “inactive” throughout. Also, the Potency result in [10], in assay [11], in assay [12], in assay [14] and in assay [15] was “inactive” in each case. Besides, the call in [17], in assay [5], in assay [6] and in assay [7] was inactive. In addition, the Potency in assay [13] was 48.9 µM (active).
